Records with an inconclusive call do not appear. The source made the active and inactive calls. How the source made its calls: active means hit-call score of the fitted dose curve at least 0.9, where 1 is the maximum; inconclusive means response in the unintended direction; inactive means score below 0.9.

This test is described as follows: Tanguay_ZF_120hpf_SOMI_legacy: (Legacy) Oregon State University Tanguay Lab 120 Hour Post-fertilization zebrafish Assay for Somite Malformation (AID 2283647). How it is done: Tanguay_ZF_120hpf_legacy is a whole embryo, multiplexed endpoint assay using zebrafish larvae exposed for 120 hours post fertilization on a 96-well plate.Tanguay_ZF_120hpf_SOMI_legacy is one of one assay component(s) measured or calculated from the Tanguay_ZF_120hpf_legacy assay. It is designed to make measurements of zebrafish development as detected with brightfield microscopy of developing zebrafish embryos.Data from the assay component Tanguay_ZF_120hpf_SOMI_legacy was analyzed into 1 assay endpoints. This assay endpoint, Tanguay_ZF_120hpf_SOMI_legacy, was analyzed in the positive analysis fitting direction relative to DMSO as the negative control and baseline of activity. Using a type of morphology reporter, gain-of-signal activity can be used to understand changes in developmentals as they relate to the whole embryo. To generalize the intended target to other relatable targets, this assay endpoint is annotated to the zebrafish development intended target family, where the subfamily is somitogenesis.
Zebrafish husbandry: Tropical 5D wild-type adult zebrafish were housed in at an approximate density of 1000 per 100 gallon tank at the Sinnhuber Aquatic Research Laboratory, Oregon State University, Corvallis, OR. Each tank was kept at standard laboratory conditions of 28C on a 14-h light/10-h dark photoperiod in fish water consisting of reverse osmosis water supplemented with a commercially available salt (Instant Ocean). Spawning funnels were placed into the tanks the night prior, and embryos were collected and staged. To increase bioavailability, the chorion was enzymatically removed using pronase (63.6mg/ml, >/= 3.5U/mg, Sigma-Aldrich: P5147) at 4 hours post fertilization (hpf) using a custom automated dechorionator.Chemical exposures: Six hpf dechorionated embryos were placed 1 embryo per well in a 96-well plate prefilled with 90 ul of EM using automated embryo placement systems (AEPS). Ten microliters of each row of dilution plate 2 was added to 2 exposure plates. The final DMSO concentration used was 0.64% (vol/vol). Thirty-two embryos were also exposed to 5uM trimethyltin chloride (positive control). Plates were sealed to prevent evaporation and foil covered to reduce light exposure and kept in a 28C incubator. Embryos were statically exposed until 120 hpf. At 24 hpf, embryos were assessed for photomotor response using a custom photomotor response analysis tool (PRAT) and for developmental toxicity endpoints (MO24: mortality at 24 hpf, DP: developmental progression, SM: spontaneous movement, and NC: notochord distortion). At 120 hpf, locomotor activity was measured using Viewpoint Zebralab and assessed for 18 endpoints. Zebrafish acquisition and analysis program (ZAAP), a custom program designed to inventory, acquire, and manage zebrafish data, was used to collect developmental endpoints as either present or absent (i.e., binary responses were recorded). If mortality occurred for an embryo (at either 24 or 120 hpf), the non-mortality endpoints were not measured.
For `OCC(CO)(CBr)CBr`, the outcome was inactive. To `CN(Cc1cnc2nc(N)nc(N)c2n1)c1ccc(C(=O)N[C@@H](CCC(=O)O)C(=O)O)cc1` belongs “inactive”. Turning to `CCC(C)c1ccccc1O` (stereo not drawn), the outcome was inactive. For `CCCCCCCCCCCCCCC`, the call was inactive. Consider `Cc1[nH]nc2c1N=C(c1ccccc1Cl)c1cc([N+](=O)[O-])ccc1N2`, for which the outcome was inactive. As for `CCCCCCCCCCCCOS(=O)(=O)O`, the compound was called inactive.

Take `CN(C)CCOC(c1ccccc1)c1ccccc1`: the result was inactive. The entry for `O=C(CCCN1CCC(O)(c2ccc(Cl)cc2)CC1)c1ccc(F)cc1` is “inactive”; for `O=C(c1ccccc1)c1ccccc1` it is “inactive”. Consider `O=C1NS(=O)(=O)c2ccccc21`, for which the compound was classed as inactive. `CC(=O)Nc1ccc(O)cc1`: the compound was classed as inactive. As for `CCCCC=O`, the call was inactive.

Take `CCCCc1oc2ccccc2c1C(=O)c1cc(I)c(OCCN(CC)CC)c(I)c1`: the result was inactive.

The values above are taken from PubChem BioAssay (EPA / NIEHS).
